Data from PubChem BioAssay AID1220 (Sanford-Burnham Center for Chemical Genomics, 2008).
Among all 190,000 compounds or so, about 1,300 (0.68%) were called active. Cut-off read from the data, not from the text of the source: active = inhibition above about 50%; inactive = the rest. The entries come from a sample that favours actives as a whole.

These compounds were tested against Mannose-6-phosphate isomerase (Homo sapiens) (UniProt P34949) (assay: MPI inhibition at elevated mannose 6-phosphate – biochemical, fluorescence intensity, high mannose 6-phosphate, primary screen (AID 1220)). Conditions: recombinant PMI enzyme, coupled fluorescence intensity; at 20 µM; active compounds read high.
Chain of Mannose-6-phosphate isomerase (Homo sapiens) (P34949 whole entry, looked up): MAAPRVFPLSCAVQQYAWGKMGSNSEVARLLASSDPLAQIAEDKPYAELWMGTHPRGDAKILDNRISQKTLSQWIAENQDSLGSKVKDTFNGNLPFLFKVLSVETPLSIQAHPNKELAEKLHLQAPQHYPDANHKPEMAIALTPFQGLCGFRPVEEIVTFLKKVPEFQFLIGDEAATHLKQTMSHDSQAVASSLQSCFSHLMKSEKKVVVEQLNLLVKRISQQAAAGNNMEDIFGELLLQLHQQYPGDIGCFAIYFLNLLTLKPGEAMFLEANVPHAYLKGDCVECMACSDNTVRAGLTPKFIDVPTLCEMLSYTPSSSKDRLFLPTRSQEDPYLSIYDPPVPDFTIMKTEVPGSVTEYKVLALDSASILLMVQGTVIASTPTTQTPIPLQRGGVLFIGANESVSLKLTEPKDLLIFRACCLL

inhibition, active:
CCOC(=O)C1(C)C=C(Nc2ccc(O)cc2)C(=O)N1c1ccc(O)cc1 (stereo not given) 58.5%
CCC(=O)NC(c1ccc(N(C)C)cc1)c1c(O)ccc2ccccc12 (stereo not given) 62%
C=CCc1cccc(C=Nc2cc(Br)ccc2O)c1O 57%
CCOC(=O)c1c(C)[nH]c2c1cc(O)c1ccccc12 61.2%
Oc1ccc(N2CCN(Cc3ccc(OCCCN4CCCCC4)cc3)CC2)cc1 58.4%
CCOc1cc(NC(=S)NCCCOC)c(OCC)cc1NC(=O)c1ccco1 50.7%
O=c1nc2s/c(=C\c3ccc(-c4ccccc4[N+](=O)[O-])o3)c(=O)n2nc1-c1ccccc1 50.5%
Cc1cc(C)nc(SCc2ccc(C(=O)N/N=C/c3cccc(O)c3O)cc2)n1 55%
O=S(=O)(NCc1ccc2c(c1)OCO2)c1cccc(S(=O)(=O)N2CCOCC2)c1 52.5%
COCCn1c(C)cc(C(=O)COc2cccnc2[N+](=O)[O-])c1C 59.4%
CCn1ncc(NC(=S)Nc2ccc3c(c2)OCO3)c1C(N)=O 57.3%

inhibition, inactive:
CC1(C)Oc2ccc(C(=O)N3CCCC3)cc2N(CC(=O)NCc2ccccc2)C1=O -8.2%
CC(C)N1CCN(Cc2ccsc2)CC1CCO (stereo not given) 5.4%
O=C(Nc1ccc2oc(Cc3ccc(Cl)cc3)nc2c1)c1cccnc1 7.7%
CCN(CCn1cccn1)C(=O)CCc1nnc(-c2ccc3c(c2)OCO3)o1 5.8%
O=C1c2ccccc2C(=O)c2c1oc(C(F)(F)F)c2C(=O)c1ccccc1 -32.9%
COc1cccc(C2=Nc3cccc4cccc(c34)N2)c1 -64.5%
O=C(NCc1ccco1)c1cc2nc(C3CC3)cc(C(F)(F)F)n2n1 8.5%
COc1cccc(NC(=O)c2ccncc2)c1 6%
O=C(CN1C(=O)S/C(=C\c2ccc(O)cc2)C1=O)c1ccccc1 12.5%
O=C(Cc1c(O)c2ccccc2[nH]c1=O)NC1CCCCCC1 5.7%
C#CCOCCOCCOCCNc1nc(N2CCN(C(=O)[C@H]([C@@H](C)CC)n3cc(CCCCN)nn3)CC2)nc(N2CCN(C(=O)[C@H](C)n3cc(CCC(=O)O)nn3)CC2)n1 -27.7%
CCC(CC)N=C1NS(=O)(=O)c2cc([N+](=O)[O-])ccc21 -4.3%
Oc1ccc(C=Nc2cccc3ncccc23)c(O)c1 38.7%
Cc1ccc(S(=O)(=O)N2CCOCC2)cc1C(=O)Nc1ccccn1 4.2%
O=C(COc1cccc(C(F)(F)F)c1)N1CCN(c2ccccc2O)CC1 -5.8%
CCCN(CCC)CCNC(=O)CCC(=O)Nc1ccc2nc(N3CCN(C)CC3)cc(C)c2c1 42.5%
CCOC(=O)c1cnn(-c2ccccc2)c1NC(=O)CCl -1.3%
Cc1cccc(C(c2c(C)nn(-c3ccccc3)c2N)c2c(C)nn(-c3ccccc3)c2N)c1 16.3%
Clc1ccccc1OCc1nnc(-c2ccccc2Br)o1 5.6%
COCCn1c(=O)c2c(nc3n2CCN3c2ccc(C)cc2)n(C)c1=O 0.4%
CCCS(=O)(=O)c1cn2cccc(N)c2c1S(=O)(=O)CCC 4%
CN1CCC(=NOc2ccc([N+](=O)[O-])cc2)CC1 -6.9%
CC(=O)Nc1ccc(S(=O)(=O)Nc2c(C)n(C)n(-c3ccccc3)c2=O)cc1 4.8%
CCOC(=O)c1ccc(N/C=C2/CCCC(C)C2=O)cc1 (stereo not given) 8.1%
CCOC(=O)Cc1csc(SCC(=O)NC2CCCC(C)C2C)n1 (stereo not given) -3.7%
CCOC(=O)c1c2ccc(OCC(=O)N/N=C/c3ccc(Cl)cc3)cc2n2ccccc12 48.6%
CN1CCS/C1=C\C=C1/SC(=S)N(CC(=O)O)C1=O 19.8%
CCc1nnc(N/N=C/c2ccccc2F)n1N 5.2%
CCCC(=O)Nc1ccc(C(N)=O)cc1 5.2%
CN(C)c1c([N+](=O)[O-])cc2[nH]c(=O)[nH]c2c1[N+](=O)[O-] 9.6%
N#CC1=C2SCN(c3ccc(F)cc3)CN2C(=O)CC1c1cccc(F)c1 (stereo not given) 14.8%
CCOC(=O)c1ccc(CN(Cc2ccc(C)cc2)S(=O)(=O)c2cccc([N+](=O)[O-])c2)cc1 -10%
O=C(Nc1ccccc1)C1=C[C@H](c2ccc3c(c2)OCO3)C[C@H](OCCCCO)O1 12.1%
Cc1cc(C)c(S(=O)(=O)c2ccccc2)c(Cl)n1 5.7%
Nc1nonc1-n1nnc(C(=O)O)c1-c1cccs1 0.4%
COC(=O)COc1c(Cl)cc(Cl)c2ccc(C)nc12 10.1%
COc1ccc(OCC(=O)N/N=C/c2ccsc2)cc1 17.2%
COCCn1c(Cc2ccccc2)nnc1SCC(=O)NC(C)(C)C -1.6%
Cc1ccc2c(c1)NC(=O)C(CC(=O)NCCCN1CCN(c3cc(C)ccc3C)CC1)O2 (stereo not given) 9.9%
